# Measurements reported in PubChem BioAssay AID1159580 (chemical genetic matrix, 2015).
# Among all 5,500 compounds or so, about 2,000 (36%) were called active. Roughly 18% stayed inconclusive and do not appear here. The list shows a part of the results. A number with no mark means an inactive call. No stated cut-off is given here; in the data, active means normalized growth mostly below about 0.91 (no sharp cut-off); inconclusive means no clear call, values can overlap the other calls; inactive means mostly above about 0.92.
# Assay: chemical genetic growth profiling, strain panel (AID 1159580);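 further: tested at 20 µM; growth read once vehicle control cultures reached saturation at 30 °C; 1 = growth at the plate median or of vehicle wells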
# Details: S. cerevisiae deletion strains, growth OD
structure (smiles),measurement,setting,value
C=CCCCCCCCCCCCC(O)CC(O)CO (centres undefined) (tested in a mixture with another compound),normalized growth,"locus YBR021W, strain FUR4, stronger effect = lower value",0.426 (active)
same,normalized growth,"locus YBR229C, strain ROT2, stronger effect = lower value",0.531 (active)
same,normalized growth,"locus YCL029C, strain bik1, stronger effect = lower value",0.253 (active)
same,normalized growth,"locus YDL035C, strain GPR1, stronger effect = lower value",0.359 (active)
same,normalized growth,"locus YDL074C, strain BRE1, stronger effect = lower value",0.208 (active)
same,normalized growth,"locus YDL101C, strain DUN1, stronger effect = lower value",0.242 (active)
same,normalized growth,"locus YDL185W, strain tfp1, stronger effect = lower value",0.611 (active)
same,normalized growth,"locus YDL192W, strain arf1, stronger effect = lower value",0.231 (active)
same,normalized growth,"locus YDR101C, strain arx1, stronger effect = lower value",0.471 (active)
same,normalized growth,"locus YDR150W, strain NUM1, stronger effect = lower value",0.637 (active)
same,normalized growth,"locus YDR162C, strain NBP2, stronger effect = lower value",0.281 (active)
same,normalized growth,"locus YDR318W, strain mcm21, stronger effect = lower value",0.224 (active)
same,normalized growth,"locus YDR388W, stronger effect = lower value",0.496 (active)
same,normalized growth,"locus YDR502C, strain sam2, stronger effect = lower value",0.347 (active)
same,normalized growth,"locus YEL061C, strain CIN8, stronger effect = lower value",0.177 (active)
same,normalized growth,"locus YER110C, stronger effect = lower value",0.27 (active)
same,normalized growth,"locus YER155C, strain BEM2, stronger effect = lower value",0.0936 (active)
same,normalized growth,"locus YER167W, strain BCK2, stronger effect = lower value",0.276 (active)
same,normalized growth,"locus YGL078C, strain dbp3, stronger effect = lower value",0.465 (active)
same,normalized growth,"locus YGL086W, strain mad1, stronger effect = lower value",0.145 (active)
same,normalized growth,"locus YGL248W, strain PDE1, stronger effect = lower value",0.165 (active)
same,normalized growth,"locus YGR135W, strain pre9, stronger effect = lower value",0.335 (active)
same,normalized growth,"locus YGR252W, strain gcn5, stronger effect = lower value",0.407 (active)
same,normalized growth,"locus YHR030C, strain SLT2, stronger effect = lower value",0.21 (active)
same,normalized growth,"locus YHR079C, strain IRE1 (second series), stronger effect = lower value",0.253 (active)
same,normalized growth,"locus YHR094C, strain hxt1, stronger effect = lower value",0.198 (active)
same,normalized growth,"locus YHR129C, strain ARP1, stronger effect = lower value",0.248 (active)
same,normalized growth,"locus YHR200W, strain rpn10, stronger effect = lower value",0.328 (active)
same,normalized growth,"locus YIL066C, strain RNR3, stronger effect = lower value",0.217 (active)
same,normalized growth,"locus YIL073C, strain SPO22, stronger effect = lower value",0.544 (active)
same,normalized growth,"locus YIL125W, strain kgd1, stronger effect = lower value",0.288 (active)
same,normalized growth,"locus YIR030C, strain dcg1, stronger effect = lower value",0.341 (active)
same,normalized growth,"locus YJL095W, strain BCK1, stronger effect = lower value",0.139 (active)
same,normalized growth,"locus YJL134W, strain LCB3, stronger effect = lower value",0.273 (active)
same,normalized growth,"locus YJL168C, strain set2, stronger effect = lower value",0.521 (active)
same,normalized growth,"locus YJL187C, strain SWE1 (second series), stronger effect = lower value",0.386 (active)
same,normalized growth,"locus YKL009W, strain mrt4, stronger effect = lower value",0.274 (active)
same,normalized growth,"locus YKL068W, stronger effect = lower value",1
same,normalized growth,"locus YKL085W, strain MDH1 (second series), stronger effect = lower value",0.343 (active)
same,normalized growth,"locus YKL085W, strain MDH1, stronger effect = lower value",0.343 (active)
same,normalized growth,"locus YKR001C, strain vps1, stronger effect = lower value",0.123 (active)
same,normalized growth,"locus YLR039C, strain RIC1, stronger effect = lower value",0.46 (active)
same,normalized growth,"locus YLR058C, strain SHM2, stronger effect = lower value",0.301 (active)
same,normalized growth,"locus YLR102C, strain apc9, stronger effect = lower value",0.225 (active)
same,normalized growth,"locus YLR262C, strain YPT6, stronger effect = lower value",0.355 (active)
same,normalized growth,"locus YLR268W, strain sec22, stronger effect = lower value",0.308 (active)
same,normalized growth,"locus YLR330W, strain CHS5, stronger effect = lower value",0.097 (active)
same,normalized growth,"locus YLR371W, strain rom2, stronger effect = lower value",0.204 (active)
same,normalized growth,"locus YLR418C, strain cdc73, stronger effect = lower value",0.186 (active)
same,normalized growth,"locus YML016C, strain PPZ1, stronger effect = lower value",0.218 (active)
same,normalized growth,"locus YML032C, strain rad52, stronger effect = lower value",0.201 (active)
same,normalized growth,"locus YML124C, strain tub3, stronger effect = lower value",0.503 (active)
same,normalized growth,"locus YMR078C, strain ctf18, stronger effect = lower value",0.125 (active)
same,normalized growth,"locus YMR223W, strain ubp8, stronger effect = lower value",0.159 (active)
same,normalized growth,"locus YMR263W, strain SAP30, stronger effect = lower value",0.32 (active)
same,normalized growth,"locus YMR307W, strain GAS1, stronger effect = lower value",0.241 (active)
same,normalized growth,"locus YNL067W, strain RPL9B, stronger effect = lower value",0.56 (active)
same,normalized growth,"locus YNL153C, strain GIM3, stronger effect = lower value",0.365 (active)
same,normalized growth,"locus YNL233W, strain BNI4, stronger effect = lower value",0.141 (active)
same,normalized growth,"locus YNL250W, strain rad50, stronger effect = lower value",0.734 (active)
same,normalized growth,"locus YNL271C, strain bni1, stronger effect = lower value",0.526 (active)
same,normalized growth,"locus YNL298W, strain CLA4, stronger effect = lower value",0.384 (active)
same,normalized growth,"locus YNL307C, strain MCK1, stronger effect = lower value",0.0684 (active)
same,normalized growth,"locus YNR052C, strain pop2, stronger effect = lower value",0.426 (active)
same,normalized growth,"locus YOL006C, strain TOP1, stronger effect = lower value",0.149 (active)
same,normalized growth,"locus YOL012C, strain htz1",1.15
same,normalized growth,"locus YOL147C, strain pex11, stronger effect = lower value",0.104 (active)
same,normalized growth,"locus YOR061W, strain CKA2, stronger effect = lower value",0.0632 (active)
same,normalized growth,"locus YOR069W, strain VPS5, stronger effect = lower value",0.559 (active)
same,normalized growth,"locus YOR136W, strain idh2, stronger effect = lower value",0.136 (active)
same,normalized growth,"locus YOR144C, strain elg1, stronger effect = lower value",0.236 (active)
same,normalized growth,"locus YOR184W, strain ser1, stronger effect = lower value",0.129 (active)
same,normalized growth,"locus YOR316C, strain cot1, stronger effect = lower value",0.354 (active)
same,normalized growth,"locus YPL241C, strain CIN2, stronger effect = lower value",0.114 (active)
same,normalized growth,"locus YPR119W, strain clb2, stronger effect = lower value",0.148 (active)
same,normalized growth,"locus YPR141C, strain kar3, stronger effect = lower value",0.824 (active)
same,normalized growth,"locus YPR163C, strain tif3, stronger effect = lower value",0.205 (active)
same,normalized growth,"locus YPR167C, strain met16, stronger effect = lower value",0.203 (active)
same,normalized growth,"strain wtn01, stronger effect = lower value",0.337 (active)
